# Source: PubChem BioAssay (Tox21)
# Calls of active or inactive are those of the source. Calls follow the shape of the dose curve; as a rule, active = well fitted curve in the direction sought with a large enough effect in the repeat runs; inconclusive = weak or mixed curves; inactive = flat fitted curve, though single readings scatter.
# Assay: qHTS assay to test for compound auto fluorescence at 590 nm (red) in HEK293 cells (AID 720679)
# Conditions: red autofluorescence 540/590 nm; series mostly up to 91.3 µM; fluorescence, % of fluorescent control: at the top concentration
# Outline: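 We plated HEK293 cells in 10% dialyzed FBS medium, let them adhere for 4-5 hr, then added 23 nL compound. Overnight at 37C and 5% CO2 preceded fluorescence measurement at 540/590nm.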
# % is scaled to controls: 0 for no effect and ±100 for the full control effect.
Compound,"fluorescence, % of fluorescent control",outcome
CN(C)CC[C@@H](c1ccc(Br)cc1)c1ccccn1,0.11% [at 46 µM] (inactive),
O=C(O)/C=C/c1cnc[nH]1,-0.136% (inactive),
Cc1occc1S,0.254% (inactive),
CC(C)CCCCCCOC(=O)c1ccc(C(=O)OCCCCCCC(C)C)c(C(=O)OCCCCCCC(C)C)c1,0.237% (inactive),
O=c1[nH]cnc2ccccc12,-0.291% [at 95.7 µM] (inactive),
CCN(CC)CCOc1ccc2c(c1)C(=O)c1cc(OCCN(CC)CC)ccc1-2,-0.109% [at 46 µM] (inactive),
CC(=O)OCCc1ccccc1,0.121% (inactive),
O=C(O)COC(=O)Cc1ccccc1Nc1c(Cl)cccc1Cl,-0.0045% [at 18.6 µM] (inactive),
CCCCCCCCCCCCC(=O)O,-0.0932% (inactive),
Oc1ccc(Cc2ccccc2)cc1,-0.235% (inactive),
NC1CCN(c2nc3c(cc2F)c(=O)c(C(=O)O)cn3-c2ccc(F)cc2F)C1 (stereo unspecified),0.0488% [at 46 µM] (inactive),
CC(C)c1ccc2c(C(C)C)cc(C(C)C)c(S(=O)(=O)O)c2c1,-0.112% [at 95.7 µM] (inactive),
CCN1CCC[C@H]1CNC(=O)c1c(OC)ccc(Br)c1OC,-0.13% [at 46 µM] (inactive),
O=CNc1ccccc1,0.286% (inactive),
Cc1cccc(Oc2ccccc2)c1,0.396% (inactive),
O=C(O)[C@@H]1[C@H]2C[C@H]3c4[nH]c5ccccc5c4CCN3C[C@@H]2CC[C@@H]1O,-0.335% [at 18.6 µM] (inactive),
O=C(O)Cc1cc(I)c(Oc2ccc(O)c(I)c2)c(I)c1,,inactive
O=c1c2ccccc2nnn1CCl,0.469% (inactive),
O=C(NN1CCCC1)NS(=O)(=O)c1ccc(Cl)cc1,0.0412% [at 46 µM] (inactive),

Compound,"fluorescence, % of fluorescent control",outcome
C[C@@H](C1=C(CCN(C)C)Cc2ccccc21)c1ccccn1,0.0725% [at 46 µM] (inactive),
CC(=O)N(O)CCCCCNC(=O)CCC(=O)N(O)CCCCCNC(=O)CCC(=O)N(O)CCCCCN,-0.043% [at 18.6 µM] (inactive),
CCN(CC)CCOC(=O)C1(c2ccccc2)CCCC1,-0.326% [at 46 µM] (inactive),
CC(C)(C)c1ccc(OCC2CO2)cc1 (stereo unspecified),0% [at 95.7 µM] (inactive),
COc1cc(C(C)(C)C)c(O)c(C(C)(C)C)c1,0.0589% (inactive),
Cc1ccccn1,,inactive
CCOc1ccc(NC(=O)CC(C)=O)cc1,-0.0919% (inactive),
CC(=O)/C=C/C1C(C)=CCCC1(C)C (stereo unspecified),-0.583% (inactive),
CCCCOC(=O)/C=C\C(=O)OCCCC,0.236% [at 95.7 µM] (inactive),
N#CCCNCCC#N,0.423% [at 95.7 µM] (inactive),
CCCOc1ccc2nc(NC(=O)OC)[nH]c2c1,-0.0194% [at 46 µM] (inactive),
O=C1c2cccc(O)c2C(=O)c2c(O)cc(CO)cc21,0.477% (inactive),
CCOC(=O)C1=NN(c2ccccc2)C(=O)C1,-0.134% (inactive),
CC(=O)SCc1ccco1,0.0044% (inactive),
Cc1ccccc1N=Nc1ccc(N=Nc2c(O)ccc3ccccc23)c(C)c1,-0.151% [at 46 µM] (inactive),
CN(C(=O)CCCOc1ccc2[nH]c(=O)ccc2c1)C1CCCCC1,0.286% [at 46 µM] (inactive),
CCN(CC)C(C)CN1c2ccccc2Sc2ccccc21 (stereo unspecified),-0.0946% [at 18.6 µM] (inactive),
Cc1ccc(C(=O)C(C)CN2CCCCC2)cc1 (stereo unspecified),,inactive
O=C(O)Cn1c(C(=O)Nc2nc(-c3ccccc3Cl)cs2)cc2ccccc21,0.43% [at 46 µM] (inactive),

# Assay: qHTS assay to test for compound auto fluorescence at 535 nm (green) in HEK293 cells (AID 720680)
# Conditions: green autofluorescence 485/535 nm; series mostly up to 91.3 µM; fluorescence, % of fluorescein: at the top concentration
Compound,"fluorescence, % of fluorescein",outcome
CN(C)CC[C@@H](c1ccc(Br)cc1)c1ccccn1,0.0429% [at 46 µM] (inactive),
O=C(O)/C=C/c1cnc[nH]1,-0.0212% (inactive),
Cc1occc1S,0.0422% (inactive),
CC(C)CCCCCCOC(=O)c1ccc(C(=O)OCCCCCCC(C)C)c(C(=O)OCCCCCCC(C)C)c1,0.0137% (inactive),
O=c1[nH]cnc2ccccc12,0.0789% [at 95.7 µM] (inactive),
CCN(CC)CCOc1ccc2c(c1)C(=O)c1cc(OCCN(CC)CC)ccc1-2,0.0283% [at 46 µM] (inactive),
CC(=O)OCCc1ccccc1,0.0278% (inactive),
O=C(O)COC(=O)Cc1ccccc1Nc1c(Cl)cccc1Cl,0.0784% [at 18.6 µM] (inactive),
CCCCCCCCCCCCC(=O)O,0.0027% (inactive),
Oc1ccc(Cc2ccccc2)cc1,0.0785% (inactive),
NC1CCN(c2nc3c(cc2F)c(=O)c(C(=O)O)cn3-c2ccc(F)cc2F)C1 (stereo unspecified),0.0226% [at 46 µM] (inactive),
CC(C)c1ccc2c(C(C)C)cc(C(C)C)c(S(=O)(=O)O)c2c1,-0.134% [at 95.7 µM] (inactive),
CCN1CCC[C@H]1CNC(=O)c1c(OC)ccc(Br)c1OC,-0.0971% [at 46 µM] (inactive),
O=CNc1ccccc1,-0.11% (inactive),
Cc1cccc(Oc2ccccc2)c1,-0.0154% (inactive),
O=C(O)[C@@H]1[C@H]2C[C@H]3c4[nH]c5ccccc5c4CCN3C[C@@H]2CC[C@@H]1O,-0.047% [at 18.6 µM] (inactive),
O=C(O)Cc1cc(I)c(Oc2ccc(O)c(I)c2)c(I)c1,,inactive
O=c1c2ccccc2nnn1CCl,0.1% (inactive),
O=C(NN1CCCC1)NS(=O)(=O)c1ccc(Cl)cc1,0.0063% [at 46 µM] (inactive),

Compound,"fluorescence, % of fluorescein",outcome
C[C@@H](C1=C(CCN(C)C)Cc2ccccc21)c1ccccn1,-0.0008% [at 46 µM] (inactive),
CC(=O)N(O)CCCCCNC(=O)CCC(=O)N(O)CCCCCNC(=O)CCC(=O)N(O)CCCCCN,0.127% [at 18.6 µM] (inactive),
CCN(CC)CCOC(=O)C1(c2ccccc2)CCCC1,0.1% [at 46 µM] (inactive),
CC(C)(C)c1ccc(OCC2CO2)cc1 (stereo unspecified),-0.0615% [at 95.7 µM] (inactive),
COc1cc(C(C)(C)C)c(O)c(C(C)(C)C)c1,0.0331% (inactive),
Cc1ccccn1,,inactive
CCOc1ccc(NC(=O)CC(C)=O)cc1,-0.173% (inactive),
CC(=O)/C=C/C1C(C)=CCCC1(C)C (stereo unspecified),0.134% (inactive),
CCCCOC(=O)/C=C\C(=O)OCCCC,-0.0029% [at 95.7 µM] (inactive),
N#CCCNCCC#N,0.0005% [at 95.7 µM] (inactive),
CCCOc1ccc2nc(NC(=O)OC)[nH]c2c1,-0.0274% [at 46 µM] (inactive),
O=C1c2cccc(O)c2C(=O)c2c(O)cc(CO)cc21,0.0198% (inactive),
CCOC(=O)C1=NN(c2ccccc2)C(=O)C1,0.0081% (inactive),
CC(=O)SCc1ccco1,0.102% (inactive),
Cc1ccccc1N=Nc1ccc(N=Nc2c(O)ccc3ccccc23)c(C)c1,0.0661% [at 46 µM] (inactive),
CN(C(=O)CCCOc1ccc2[nH]c(=O)ccc2c1)C1CCCCC1,0.0652% [at 46 µM] (inactive),
CCN(CC)C(C)CN1c2ccccc2Sc2ccccc21 (stereo unspecified),-0.0513% [at 18.6 µM] (inactive),
Cc1ccc(C(=O)C(C)CN2CCCCC2)cc1 (stereo unspecified),,inactive
O=C(O)Cn1c(C(=O)Nc2nc(-c3ccccc3Cl)cs2)cc2ccccc21,0.0697% [at 46 µM] (inactive),
